# PubChem BioAssay (NCATS)
# Inconclusive results are not listed. Calls of active or inactive are those of the source. The call rests on the fitted dose curve; in most records, active means well fitted curve in the direction sought with a large enough effect; inconclusive means small, poorly fitted or top-dose-only effect, or another doubt; inactive means no such curve, though single readings can be large; an effect the other way counts as inactive or inconclusive.
# Columns and labels:
# [1] = Quantitative High-Throughput drug screen in 47 multiple myeloma cell lines against the NCATS MIPE library collection: JIM3_ECACC cell viability assay (AID 1918963; further: nearly all actives have a fitted effect of over 35% in size)
# In short: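 Inhibition of cell viability is measured here. Each line was plated at 500 cells per well, treated with MIPE 4.0 drugs, kept 48 hours at 37C, then assayed for ATP content by CellTiter-Glo luminescence.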
# [2] = Quantitative High-Throughput drug screen in 47 multiple myeloma cell lines against the NCATS MIPE library collection: Karpas25_ECACC cell viability assay (AID 1918968; further: nearly all actives have a fitted effect of over 35% in size)
# In short: (§1)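 Myeloma cells (500 per well) were exposed to MIPE 4.0 compounds by pin transfer and incubated 48 hours at 37C, 5% CO2. Viability was read as ATP by CellTiter-Glo luminescence, normalised to DMSO (100%) and media-only (0%) wells.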
# [3] = Quantitative High-Throughput drug screen in 47 multiple myeloma cell lines against the NCATS MIPE library collection: KMS20_JCRB cell viability assay (AID 1918973); further: nearly all actives have a fitted effect of over 45% in size
# In short: as §1
# [4] = Quantitative High-Throughput drug screen in 47 multiple myeloma cell lines against the NCATS MIPE library collection: KMS21BM_JCRB cell viability assay (AID 1918974); settings: ATP luminescence, 48 h; viability: at 45.8 µM (top of the series) unless noted
# In short: as §1
# [5] = Quantitative High-Throughput drug screen in 47 multiple myeloma cell lines against the NCATS MIPE library collection: MOLP8_DSMZ cell viability assay (AID 1918977); further: nearly all actives have a fitted effect of over 45% in size
# In short: (§2)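 Viability after 48 h drug exposure was measured as ATP-dependent luminescence. Cells, 500 per well, sat at 37 °C under 5% CO2; DMSO wells set 100%, media-only wells 0%.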
# [6] = Quantitative High-Throughput drug screen in 47 multiple myeloma cell lines against the NCATS MIPE library collection: NCIH929_DSMZ cell viability assay (AID 1918978); further: nearly all actives have a fitted effect of over 35% in size
# In short: as §2
# [7] = Quantitative High-Throughput drug screen in 47 multiple myeloma cell lines against the NCATS MIPE library collection: MM1R_ATCC cell viability assay (AID 1918981); further: nearly all actives have a fitted effect of over 35% in size
# In short: as §2
# [8] = Quantitative High-Throughput drug screen in 47 multiple myeloma cell lines against the NCATS MIPE library collection: H1112_PLB cell viability assay (AID 1918967; further: nearly all actives have a fitted effect of over 30% in size)
# In short: as §1
# [9] = Quantitative High-Throughput drug screen in 47 multiple myeloma cell lines against the NCATS MIPE library collection: KMS12BM_JCRB cell viability assay (AID 1918971); further: nearly all actives have a fitted effect of over 35% in size
# In short: (§3)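 Luminescent ATP measurement with CellTiter-Glo gives viability, scaled between DMSO-only wells (100%) and media-only wells (0%). Cells, 500 per well, faced library compounds for 48 hours at 37C.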
# [10] = Quantitative High-Throughput drug screen in 47 multiple myeloma cell lines against the NCATS MIPE library collection: MMM1_PLB cell viability assay (AID 1918976); further: nearly all actives have a fitted effect of over 35% in size
# In short: as §2
# [11] = Quantitative High-Throughput drug screen in 47 multiple myeloma cell lines against the NCATS MIPE library collection: OCIMY1_PLB cell viability assay (AID 1918979); further: nearly all actives have a fitted effect of over 35% in size
# In short: as §2
# [12] = Quantitative High-Throughput drug screen in 47 multiple myeloma cell lines against the NCATS MIPE library collection: MM1S_ATCC cell viability assay (AID 1918980); further: nearly all actives have a fitted effect of over 45% in size
# In short: as §2
# [13] = Quantitative High-Throughput drug screen in 47 multiple myeloma cell lines against the NCATS MIPE library collection: LP1_DSMZ cell viability assay (AID 1918982); further: nearly all actives have a fitted effect of over 35% in size
# In short: as §2
# [14] = Quantitative High-Throughput drug screen in 47 multiple myeloma cell lines against the NCATS MIPE library collection: KMS27_JCRB cell viability assay (AID 1918970); further: nearly all actives have a fitted effect of over 30% in size
# In short: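 Luminescent ATP read-out (CellTiter-Glo, 5 min at room temperature) after 48 h compound exposure of 500 KMS27_JCRB cells per well; DMSO wells define full viability and media-only wells zero.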
# [15] = Quantitative High-Throughput drug screen in 47 multiple myeloma cell lines against the NCATS MIPE library collection: KMS12PE_JCRB cell viability assay (AID 1918972); further: nearly all actives have a fitted effect of over 30% in size
# In short: (§4)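 qHTS of the MIPE 4.0 collection: 500 myeloma cells/well, 48 h drug exposure at 37C in 5% CO2, then CellTiter-Glo for 5 min at room temperature before luminescence reading.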
# [16] = Quantitative High-Throughput drug screen in 47 multiple myeloma cell lines against the NCATS MIPE library collection: INA6_PLB cell viability assay (AID 1918965; further: nearly all actives have a fitted effect of over 55% in size)
# In short: as §4
# [17] = Quantitative High-Throughput drug screen in 47 multiple myeloma cell lines against the NCATS MIPE library collection: KMS26_JCRB cell viability assay (AID 1918975); further: nearly all actives have a fitted effect of over 45% in size
# In short: as §3
# [18] = Quantitative High-Throughput drug screen in 47 multiple myeloma cell lines against the NCATS MIPE library collection: JJN3_DSMZ cell viability assay (AID 1918966; further: nearly all actives have a fitted effect of over 50% in size)
# In short: as §1
# [19] = Quantitative High-Throughput drug screen in 47 multiple myeloma cell lines against the NCATS MIPE library collection: JIM1_ECACC cell viability assay (AID 1918964)
# In short: as §1
# Potency means the concentration at half of the fitted maximal effect.
compound,measurement,setting,value
Nc1ccn([C@@H]2CS[C@H](CO)O2)c(=O)n1,Potency,[1],inactive
same,Potency,[2],24.1 µM (active)
same,Potency,[3],10.8 µM (active)
same,viability,[4],155% [at 92.2 µM] (active)
same,Potency,[5],inactive
same,Potency,[6],38.2 µM (active)
same,Potency,[7],inactive
COc1ccc2c(OCc3nnc4ccc(-c5ccccc5)nn34)ccnc2c1,Potency,[1],inactive
same,Potency,[8],inactive
same,Potency,[2],inactive
same,Potency,[9],inactive
same,Potency,[10],inactive
same,Potency,[11],inactive
same,Potency,[12],inactive
same,Potency,[7],inactive
same,Potency,[13],inactive
C[C@]12CC[C@H](O)CC1=CCC1C2CC[C@]2(C)C(n3cnc4ccccc43)=CCC12 (some centres undefined),Potency,[1],inactive
same,Potency,[8],inactive
same,Potency,[2],inactive
same,Potency,[14],inactive
same,Potency,[3],inactive
same,Potency,[11],inactive
same,Potency,[12],inactive
Cc1cn2cc(C(=O)N(C)CCO)cc(N[C@@H]3CCOc4cccc(C)c43)c2n1,Potency,[1],inactive
same,Potency,[14],inactive
same,Potency,[15],inactive
same,Potency,[3],inactive
same,Potency,[6],inactive
same,Potency,[11],inactive
same,Potency,[7],inactive
same,Potency,[13],inactive
Cn1cc(-c2ccncc2)c(-c2ccc(OCc3ccc4ccccc4n3)cc2)n1,Potency,[16],3.32 µM (active)
same,Potency,[2],1.48 µM (active)
same,Potency,[15],5.9 µM (active)
same,Potency,[4],3.32 µM (active)
same,Potency,[17],7.43 µM (active)
same,Potency,[11],16.6 µM (active)
same,Potency,[12],14.8 µM (active)
same,Potency,[7],10.5 µM (active)
C=CC(=O)Nc1cccc(Oc2nc(Nc3ccc(N4CCN(C)CC4)cc3OC)ncc2Cl)c1,Potency,[1],0.118 µM (active)
same,Potency,[18],20.9 µM (active)
same,Potency,[14],37.2 µM (active)
same,Potency,[17],26.4 µM (active)
same,Potency,[11],20.9 µM (active)
same,Potency,[13],20.9 µM (active)
CC(C)(O)c1cc2nc(-c3cnc(N)nc3)nc(N3CCOCC3)c2s1,Potency,[19],0.0105 µM (active)
same,Potency,[18],0.059 µM (active)
same,Potency,[8],0.418 µM (active)
same,Potency,[2],0.0296 µM (active)
same,Potency,[9],0.0833 µM (active)
same,Potency,[15],1.48 µM (active)
same,Potency,[3],0.148 µM (active)
same,Potency,[4],0.59 µM (active)
same,Potency,[17],0.132 µM (active)
same,Potency,[5],0.0296 µM (active)
same,Potency,[6],0.0148 µM (active)
same,Potency,[11],0.0296 µM (active)
same,Potency,[12],0.0662 µM (active)
same,Potency,[7],0.0662 µM (active)
same,Potency,[13],0.0132 µM (active)
CC(C)c1noc(N2CCC(COc3ccc(-c4ccc(S(C)(=O)=O)cc4)nc3)CC2)n1,Potency,[19],inactive
same,Potency,[8],inactive
same,Potency,[2],1.48 µM (active)
same,Potency,[15],0.418 µM (active)
same,Potency,[10],9.35 µM (active)
same,Potency,[5],0.418 µM (active)
same,Potency,[12],inactive
same,Potency,[7],13.2 µM (active)
c1nc2nc(Nc3ccc(N4CCOCC4)cc3)nc(NC3CCCCC3)c2[nH]1,Potency,[1],3.72 µM (active)
same,Potency,[18],18.7 µM (active)
same,Potency,[8],5.9 µM (active)
same,Potency,[2],5.26 µM (active)
same,Potency,[14],5.9 µM (active)
same,Potency,[15],1.66 µM (active)
same,Potency,[3],4.69 µM (active)
same,Potency,[17],16.6 µM (active)
same,Potency,[10],10.5 µM (active)
same,Potency,[5],8.33 µM (active)
same,Potency,[11],16.6 µM (active)
same,Potency,[12],5.9 µM (active)
same,Potency,[7],14.8 µM (active)
COc1cccc(Nc2c(C(N)=O)cnc3c(C)cc(S(=O)(=O)c4cccc(C(=O)N(C)C)c4)cc23)c1,Potency,[1],inactive
same,Potency,[9],inactive
same,Potency,[15],12.9 µM (active)
same,Potency,[6],inactive
CN(C1CCc2c(c3ccccc3n2CC(=O)O)C1)S(=O)(=O)c1ccc(F)cc1 (centres undefined),Potency,[1],inactive
same,Potency,[8],inactive
same,Potency,[2],2.09 µM (active)
same,Potency,[14],1.18 µM (active)
same,Potency,[15],5.26 µM (active)
same,Potency,[4],0.418 µM (active)
same,Potency,[17],inactive
same,Potency,[5],inactive
same,Potency,[6],inactive
same,Potency,[11],inactive
same,Potency,[12],1.48 µM (active)
CC(C)(O)CCc1ccc(OCc2cc(-c3cccc(OC(F)F)c3)c3ncccc3c2)cc1,Potency,[1],inactive
same,Potency,[8],20.9 µM (active)
same,Potency,[14],inactive
same,Potency,[9],inactive
same,Potency,[15],inactive
same,Potency,[11],inactive
same,Potency,[12],14.8 µM (active)
same,Potency,[13],inactive
COc1ccc(-n2nc(C(N)=O)c3c2C(=O)N(c2ccc(N4CCCCC4=O)cc2)CC3)cc1,Potency,[1],inactive
same,Potency,[8],inactive
same,Potency,[2],inactive
same,Potency,[14],inactive
same,Potency,[9],inactive
same,Potency,[15],inactive
same,Potency,[6],inactive
same,Potency,[11],inactive
same,Potency,[7],inactive
Clc1ccc2ncc(-c3cccc(NC4CNC4)n3)n2c1,Potency,[1],14.8 µM (active)
same,Potency,[18],16.6 µM (active)
same,Potency,[8],11.8 µM (active)
same,Potency,[2],26.4 µM (active)
same,Potency,[14],inactive
same,Potency,[9],23.5 µM (active)
same,Potency,[15],5.9 µM (active)
same,Potency,[17],23.5 µM (active)
same,Potency,[5],14.8 µM (active)
same,Potency,[11],20.9 µM (active)
same,Potency,[12],5.26 µM (active)
same,Potency,[7],16.6 µM (active)
CC(=O)Nc1sc2c(c1-c1nc3ccccc3s1)CNC2,Potency,[1],18.7 µM (active)
same,Potency,[16],3.72 µM (active)
same,Potency,[14],inactive
same,Potency,[9],11.8 µM (active)
same,Potency,[15],20.9 µM (active)
same,Potency,[3],16.6 µM (active)
same,Potency,[17],16.6 µM (active)
same,Potency,[5],5.9 µM (active)
same,Potency,[6],16.6 µM (active)
same,Potency,[12],14.8 µM (active)
same,Potency,[7],18.7 µM (active)
same,Potency,[13],18.7 µM (active)
O=C(O)c1ccc2c(c1)nc(Nc1cccc(Cl)c1)c1ccncc12,Potency,[19],6.62 µM (active)
same,Potency,[16],1.66 µM (active)
same,Potency,[18],9.35 µM (active)
same,Potency,[8],6.62 µM (active)
same,Potency,[2],2.64 µM (active)
same,Potency,[14],1.66 µM (active)
same,Potency,[4],3.32 µM (active)
same,Potency,[5],10.5 µM (active)
same,Potency,[6],3.72 µM (active)
same,Potency,[11],18.7 µM (active)
same,Potency,[12],6.62 µM (active)
same,Potency,[7],10.5 µM (active)
